Values joined by “and” are separate entries in the source; they are usually repeats but may differ in a detail not shown here. Equal values may be shown once.
Legend:
Plasmodium falciparum [1] = assay: GSK_TCMDC: Inhibition of Plasmodium falciparum 3D7 in whole red blood cells, using parasite LDH activity as an index of growth. Test compounds present at 2uM; type: functional
Plasmodium falciparum [2] = assay: GSK_TCMDC: Inhibition of Plasmodium falciparum Dd2 in whole red blood cells, using parasite LDH activity as an index of growth. Test compounds present at 2uM; type: functional

Row | SMILES | Inhibition (Plasmodium falciparum [1]) | Inhibition (Plasmodium falciparum [2])
1 | Nc1ncc(-c2ccc(S(=O)(=O)Nc3ccc(C(=O)N[C@@H](CCC(=O)O)C(=O)O)cc3)cc2)c(=O)[nH]1 | 99% | 0%
2 | Cl.FC(F)(F)c1ccc2c(NCCCNc3ccnc4cc(C(F)(F)F)ccc34)ccnc2c1 | 100% | 100%
3 | Cc1nc2nc(N)nc(N)c2c(C)c1Cc1ccc(N)cc1.Cl | 97% | 0%
4 | Cc1nc(C)c(-c2ccc(Oc3cccc(OC(F)(F)F)c3)cc2)c(O)c1Br | 100% | 96%
5 | CCC(=C(CC)c1ccc(O)c(CNC2CCCCC2)c1)c1ccc(O)c(CNC2CCCCC2)c1.Cl | 100% | 100%
6 | COc1cc(Cc2cnc(N)nc2N)cc(OCCCCC#N)c1OC | 86% | 0%
7 | Cc1cccc(-c2c(C)nc(N)nc2N)c1 | 88% | 0%
8 | Cc1cc(O)c(-c2ccc(OCc3ccc(Cl)cc3)cc2)c(C)n1 | 93% | 76%
9 | CC/N=C(/NCCCCCCN/C(=N/CC)NCc1ccccc1)NCc1ccccc1.I | 96% | 95%
10 | Cl.N=C(N)c1ccc(OCCCCCOc2ccc(C(=N)N)cc2)cc1 [PENTAMIDINE HYDROCHLORIDE] | 99% | 98%
11 | Cc1ccc(Cn2ccc3c4c(N)nc(N)nc4ccc32)cc1 | 99% | –
12 | Cc1nc(C)c(-c2ccc(-c3ccc(F)cc3)cc2)c(O)c1Cl | 96% | 96%
13 | Cc1[nH]c(C)c(-c2ccc(Oc3ccc(Cl)cc3)cc2)c(=O)c1C | 96% | 95%
14 | Cc1[nH]c(C)c(-c2ccc(Oc3ccccc3)cc2)c(=O)c1Br | 96% | 97%
15 | Nc1nc(N)c2c3c(ccc2n1)CCC3 | 92% | 2%
16 | Cc1ccccc1Cn1ccc2c3c(N)nc(N)nc3ccc21 | 100% | –
17 | CCC1=C(CC2NCCc3cc(OC)c(OC)cc32)CC2c3cc(OC)c(OC)cc3CCN2C1 (configuration not stated) [DIHYDROEMETINE] | 100% | 100%
18 | Cc1cccc(Cn2ccc3c(N)nc(N)nc32)c1 | 82% | –
19 | Cc1cccc(Cn2ccc3c4c(N)nc(N)nc4ccc32)c1 | 95% | 98%

Row | SMILES | Inhibition (Plasmodium falciparum [1]) | Inhibition (Plasmodium falciparum [2])
20 | CCS(=O)(=O)O.N=C(N)NC(=O)Nc1ccc(Cl)c([N+](=O)[O-])c1 | 97% | 9%
21 | CN(Cc1cnc2nc(N)nc(N)c2n1)c1ccc(C(=O)N[C@@H](CCC(=O)O)C(=O)O)cc1 [METHOTREXATE] | 91% and 92% | 44% and 66%
22 | CCCOc1cc2c(cc1OCCC)C(C=Cc1ccc(Cl)cc1Cl)=NC(C)C2.Cl (configuration not stated) | 90% | 75%
23 | CCc1cc2c3c(N)nc(N)nc3ccc2n1C(C)(C)C | 99% | –
24 | Nc1nnc(-c2ccc(Cl)c(Br)c2)c(N)n1 | 86% | 0%
25 | Nc1nc(N)c2c(ccc3c2ccn3Cc2ccc(Br)cc2)n1 | 100% | 98%
26 | Nc1nc(N)c2c(ccc3c2ccn3Cc2ccc3c(c2)OCO3)n1 | 100% | 95%
27 | CCN(C)C(=O)n1ncc2c3c(N)nc(N)nc3ccc21 | 95% | 0%
28 | CCCCCCOc1ccc2ccccc2c1CNCCCCCCNCc1c(OCCCCCC)ccc2ccccc12.CS(=O)(=O)O | 85% | 55%
29 | CCc1cccc(-c2cc(N)n(C)c3nc(N)nc(=O)c2-3)c1 | 85% | 28%
30 | CC(=NNC(S)=NCc1ccco1)c1ccccn1 | 99% | 100%
31 | CCOC(=O)c1nc2ccc(SC3CCCCC3)cn2c1Br | 86% | 3%
32 | Cc1cc2c3c(N)nc(N)nc3ccc2n1C | 95% | 0%
33 | Nc1nc(N)c2c(ccc3c2cnn3Cc2cccnc2)n1 | 95% | 96%
34 | CC(C)Oc1ccc2ccccc2c1CNCCCCCCNCc1c(OC(C)C)ccc2ccccc12.CS(=O)(=O)O | 99% | 90%
35 | Nc1nc(N)c2c(Sc3ccccc3)cccc2n1 | 97% | 0%
36 | COc1ccc(Cc2cnc3nc(N)nc(N)c3c2C)cc1OC.O=S(=O)(O)CCO | 93% | 97%
37 | CCCCC#Cc1cnc2nc(N)[nH]c(=O)c2n1 | 89% | 2%
38 | Cl.O[C@@H](c1cc(C(F)(F)F)nc2c(C(F)(F)F)cccc12)[C@H]1CCCCN1 | 96% and 99% | 99%

Reference: ChEMBL document CHEMBL1157539, “Thousands of chemical starting points for antimalarial lead identification” (Nature, 2010)
